The results in this text go back to the supplement of paper PMC10849652.

The full data set covers some 7,900 targets. This sample favours those with a hit. About 0.6% of all pairs of compound and target were hits. Values without a mark were called inactive.

Holding throughout (assay): log2 fold change, soluble protein after heating vs DMSO (PISA); higher = thermal stabilisation; K562 cells, 10 uM, 30 min; active = over 0.2 and 3.5 SD of the protein, either way, in both replicates (recomputed)
Compound in assay [1]: C1=CC=C(C=C1)[C@H](COC2=CC3=C(C=C2)NC(=O)N3)NC(=O)C4=CC=CN(C4=O)CC5=CC(=C(C=C5)F)F
The procedure, abridged:
(§1)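 For each measurement, 10 μM compound was applied for 30 min to K562 cells at 2×10^6 cells/mL. Aliquots were heated for 3 min across 48°C-58°C, pooled, and extracted in PBS with 0.5% NP-40 at 4°C; the supernatant after 21,000xg for 90 min was soluble protein. This was quantified by TMTpro 16plex LC-MS/MS with channel sums equalised, and thermal stability was reported relative to control samples from duplicates, on a log2 fold-change scale.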

Compound in assay [2]: CC1=C(SC2=C1C(=N[C@H](C3=NN=C(N32)C)CC(=O)N)C4=CC=C(C=C4)Cl)C
The procedure, abridged:
as §1

Compound in assay [3]: CC1=C2C(=CC=C1)N=C(N(C2=O)C3=CC=CC=C3C)CN4C=NC5=C(N=CN=C54)N
Summed up: as §1

Compound in assay [4]: Cc1sc2c(c1C)C(c1ccc(Cl)cc1)=N[C@@H](CC(=O)OC(C)(C)C)c1nnc(C)n1-2
The procedure, abridged:
as §1

Compound in assay [5]: c1ccc([C@@H]2C[C@H]2NC2CCNCC2)cc1
The procedure, abridged:
as §1

UniProt Q8NBN7, sequence (Q8NBN7 whole entry, looked up): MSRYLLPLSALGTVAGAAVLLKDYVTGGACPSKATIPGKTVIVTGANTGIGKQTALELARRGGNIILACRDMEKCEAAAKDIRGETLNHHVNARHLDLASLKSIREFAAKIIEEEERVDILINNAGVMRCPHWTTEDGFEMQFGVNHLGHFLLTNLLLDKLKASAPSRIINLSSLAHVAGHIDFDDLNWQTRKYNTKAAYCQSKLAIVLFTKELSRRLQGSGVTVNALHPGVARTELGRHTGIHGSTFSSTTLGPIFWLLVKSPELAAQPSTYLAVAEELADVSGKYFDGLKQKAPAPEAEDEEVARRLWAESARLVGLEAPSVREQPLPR
UniProt Q9NQG5, sequence (Q9NQG5 whole entry, looked up): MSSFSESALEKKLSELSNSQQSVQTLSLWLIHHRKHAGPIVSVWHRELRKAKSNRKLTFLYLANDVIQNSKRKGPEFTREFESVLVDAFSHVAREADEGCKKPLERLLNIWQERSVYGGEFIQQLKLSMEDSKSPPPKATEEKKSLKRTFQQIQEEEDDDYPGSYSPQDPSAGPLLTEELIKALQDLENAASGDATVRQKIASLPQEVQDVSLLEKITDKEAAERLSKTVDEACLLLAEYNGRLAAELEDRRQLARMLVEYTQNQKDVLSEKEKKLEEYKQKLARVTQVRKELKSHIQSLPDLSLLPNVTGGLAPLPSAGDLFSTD
UniProt Q92696, sequence (Q92696 whole entry, looked up): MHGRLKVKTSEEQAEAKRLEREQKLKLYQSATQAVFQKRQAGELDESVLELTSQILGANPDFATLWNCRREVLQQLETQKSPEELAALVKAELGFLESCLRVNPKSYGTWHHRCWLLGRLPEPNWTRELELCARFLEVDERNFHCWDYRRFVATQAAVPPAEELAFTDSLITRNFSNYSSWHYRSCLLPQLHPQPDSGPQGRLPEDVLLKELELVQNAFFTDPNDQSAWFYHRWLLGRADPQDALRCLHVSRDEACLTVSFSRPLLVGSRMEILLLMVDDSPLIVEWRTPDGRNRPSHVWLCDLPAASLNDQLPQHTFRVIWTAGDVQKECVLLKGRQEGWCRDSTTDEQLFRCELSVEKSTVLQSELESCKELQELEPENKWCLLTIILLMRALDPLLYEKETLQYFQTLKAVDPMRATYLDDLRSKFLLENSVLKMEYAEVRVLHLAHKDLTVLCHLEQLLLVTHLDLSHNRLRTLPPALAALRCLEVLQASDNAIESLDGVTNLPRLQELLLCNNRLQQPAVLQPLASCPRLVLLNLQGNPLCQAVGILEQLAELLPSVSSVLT
UniProt Q9UKL0, sequence (Q9UKL0 whole entry, looked up): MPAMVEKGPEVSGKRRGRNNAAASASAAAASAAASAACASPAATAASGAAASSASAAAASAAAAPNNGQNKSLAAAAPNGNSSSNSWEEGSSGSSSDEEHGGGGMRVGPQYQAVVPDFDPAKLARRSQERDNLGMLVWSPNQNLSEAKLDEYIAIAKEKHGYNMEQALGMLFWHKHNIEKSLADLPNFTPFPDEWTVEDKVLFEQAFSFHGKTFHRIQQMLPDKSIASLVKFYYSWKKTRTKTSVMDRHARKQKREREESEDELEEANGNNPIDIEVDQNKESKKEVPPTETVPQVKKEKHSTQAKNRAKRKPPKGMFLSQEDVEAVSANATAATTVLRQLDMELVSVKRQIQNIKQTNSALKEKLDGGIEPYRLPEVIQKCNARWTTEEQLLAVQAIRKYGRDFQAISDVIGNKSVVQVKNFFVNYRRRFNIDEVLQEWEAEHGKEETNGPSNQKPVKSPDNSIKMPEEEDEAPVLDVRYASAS
UniProt O94885, sequence (O94885 whole entry, looked up): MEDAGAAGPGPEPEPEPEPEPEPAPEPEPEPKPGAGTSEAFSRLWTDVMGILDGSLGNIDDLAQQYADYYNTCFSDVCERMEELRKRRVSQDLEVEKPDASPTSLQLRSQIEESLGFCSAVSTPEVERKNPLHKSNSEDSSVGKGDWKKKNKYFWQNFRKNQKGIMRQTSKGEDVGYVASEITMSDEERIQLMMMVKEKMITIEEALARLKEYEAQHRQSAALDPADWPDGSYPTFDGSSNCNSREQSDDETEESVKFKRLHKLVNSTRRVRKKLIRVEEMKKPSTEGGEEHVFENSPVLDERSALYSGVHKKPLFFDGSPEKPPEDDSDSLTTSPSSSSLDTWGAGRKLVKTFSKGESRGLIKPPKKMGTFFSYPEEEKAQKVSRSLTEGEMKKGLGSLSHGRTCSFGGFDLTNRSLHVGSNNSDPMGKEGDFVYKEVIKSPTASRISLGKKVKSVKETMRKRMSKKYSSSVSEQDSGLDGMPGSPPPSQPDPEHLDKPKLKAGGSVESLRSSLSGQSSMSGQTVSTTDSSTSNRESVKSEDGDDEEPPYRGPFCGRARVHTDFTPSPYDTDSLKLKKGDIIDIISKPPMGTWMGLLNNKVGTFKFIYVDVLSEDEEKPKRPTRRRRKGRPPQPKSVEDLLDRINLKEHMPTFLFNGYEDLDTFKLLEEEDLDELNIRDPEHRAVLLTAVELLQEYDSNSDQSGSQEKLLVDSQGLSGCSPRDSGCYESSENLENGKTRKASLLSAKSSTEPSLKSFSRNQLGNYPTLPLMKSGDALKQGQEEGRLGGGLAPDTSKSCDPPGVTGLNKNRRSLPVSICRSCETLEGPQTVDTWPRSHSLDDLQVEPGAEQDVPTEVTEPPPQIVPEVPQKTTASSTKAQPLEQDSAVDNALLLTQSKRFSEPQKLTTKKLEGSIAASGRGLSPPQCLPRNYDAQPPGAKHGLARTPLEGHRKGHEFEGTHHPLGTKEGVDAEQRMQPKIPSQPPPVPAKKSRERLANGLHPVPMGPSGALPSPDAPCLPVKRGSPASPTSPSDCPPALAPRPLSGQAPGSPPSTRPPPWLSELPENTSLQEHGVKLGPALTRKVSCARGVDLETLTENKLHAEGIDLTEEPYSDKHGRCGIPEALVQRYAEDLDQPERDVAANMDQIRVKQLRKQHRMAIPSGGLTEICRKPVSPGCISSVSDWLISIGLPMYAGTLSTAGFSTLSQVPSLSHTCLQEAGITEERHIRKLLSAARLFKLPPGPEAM
UniProt P06400, sequence (P06400 whole entry, looked up): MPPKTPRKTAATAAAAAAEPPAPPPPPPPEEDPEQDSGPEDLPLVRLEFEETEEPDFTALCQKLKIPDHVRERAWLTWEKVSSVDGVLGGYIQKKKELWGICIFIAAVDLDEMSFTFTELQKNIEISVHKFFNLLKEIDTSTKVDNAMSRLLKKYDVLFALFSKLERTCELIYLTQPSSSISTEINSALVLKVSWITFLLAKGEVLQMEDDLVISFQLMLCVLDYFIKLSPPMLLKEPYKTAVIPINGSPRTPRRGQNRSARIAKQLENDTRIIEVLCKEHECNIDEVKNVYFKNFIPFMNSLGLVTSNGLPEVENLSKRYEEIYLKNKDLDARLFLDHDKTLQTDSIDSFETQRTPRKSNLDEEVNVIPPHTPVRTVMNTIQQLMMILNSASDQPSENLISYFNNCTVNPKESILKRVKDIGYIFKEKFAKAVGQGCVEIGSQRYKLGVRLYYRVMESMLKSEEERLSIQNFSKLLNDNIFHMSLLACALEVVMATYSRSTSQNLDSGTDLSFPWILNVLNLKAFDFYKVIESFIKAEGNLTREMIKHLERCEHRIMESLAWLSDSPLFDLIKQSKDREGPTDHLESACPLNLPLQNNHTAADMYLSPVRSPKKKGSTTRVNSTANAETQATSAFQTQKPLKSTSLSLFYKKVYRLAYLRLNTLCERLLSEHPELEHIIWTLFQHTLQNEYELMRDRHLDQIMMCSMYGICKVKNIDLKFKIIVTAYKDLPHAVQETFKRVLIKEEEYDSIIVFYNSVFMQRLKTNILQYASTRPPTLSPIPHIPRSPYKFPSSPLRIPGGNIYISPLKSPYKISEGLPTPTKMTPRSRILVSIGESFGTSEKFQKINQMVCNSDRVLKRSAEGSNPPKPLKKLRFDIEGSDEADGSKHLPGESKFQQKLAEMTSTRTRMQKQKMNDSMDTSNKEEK
UniProt Q13546, sequence (Q13546 whole entry, looked up): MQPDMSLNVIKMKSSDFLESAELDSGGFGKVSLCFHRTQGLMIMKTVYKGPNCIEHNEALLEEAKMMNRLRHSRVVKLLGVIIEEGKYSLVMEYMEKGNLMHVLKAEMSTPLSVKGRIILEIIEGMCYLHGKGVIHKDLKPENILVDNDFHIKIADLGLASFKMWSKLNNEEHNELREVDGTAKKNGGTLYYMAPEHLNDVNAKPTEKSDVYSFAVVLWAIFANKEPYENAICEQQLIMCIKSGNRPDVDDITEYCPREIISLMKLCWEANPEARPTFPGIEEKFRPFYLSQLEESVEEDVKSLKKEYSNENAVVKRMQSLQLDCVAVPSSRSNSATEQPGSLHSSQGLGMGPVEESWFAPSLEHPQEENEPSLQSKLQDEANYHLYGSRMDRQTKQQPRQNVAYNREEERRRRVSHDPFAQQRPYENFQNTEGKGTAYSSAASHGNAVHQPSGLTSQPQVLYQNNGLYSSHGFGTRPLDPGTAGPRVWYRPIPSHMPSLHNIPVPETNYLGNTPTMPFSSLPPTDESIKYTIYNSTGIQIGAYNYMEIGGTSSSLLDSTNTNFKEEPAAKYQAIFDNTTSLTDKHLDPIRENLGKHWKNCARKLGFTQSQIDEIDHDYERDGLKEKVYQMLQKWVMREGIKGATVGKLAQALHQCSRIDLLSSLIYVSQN
UniProt Q9NSI8, sequence (Q9NSI8 whole entry, looked up): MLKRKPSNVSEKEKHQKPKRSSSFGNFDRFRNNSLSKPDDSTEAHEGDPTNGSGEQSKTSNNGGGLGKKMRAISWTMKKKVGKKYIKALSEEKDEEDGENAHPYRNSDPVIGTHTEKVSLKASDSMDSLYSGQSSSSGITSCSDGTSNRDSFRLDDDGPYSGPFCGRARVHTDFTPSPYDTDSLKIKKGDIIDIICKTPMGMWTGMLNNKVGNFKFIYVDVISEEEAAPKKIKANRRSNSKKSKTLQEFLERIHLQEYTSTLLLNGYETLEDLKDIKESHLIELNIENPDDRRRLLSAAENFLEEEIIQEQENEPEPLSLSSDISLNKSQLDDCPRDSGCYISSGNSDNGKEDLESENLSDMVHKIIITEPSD

With RABGGTA (UniProt Q92696), the log2 fold change in assay [1] was -0.105; in assay [2], 0.084; in assay [3], 0.035; in assay [4], 0.014; in assay [5], -0.024.

As for RFC3 (UniProt P40938), the log2 fold change in assay [1] was -0.005; in assay [2], 0.028; in assay [3] it was 0.029; in assay [4], -0.019; in assay [5], -0.074.

RDH13 (UniProt Q8NBN7): the log2 fold change in assay [1] is -0.013; in assay [2] it was 0.052; in assay [3], 0.032; in assay [4], 0.013; in assay [5] it was -0.062.

SERPINA7 (UniProt P05543): the log2 fold change in assay [1] is -0.014; in assay [2] it was -0.001; in assay [3], 0.1; in assay [4] it was 0.12; in assay [5] it was 0.128.

For the target RAB5C isoform 2 (UniProt P51148), the log2 fold change in assay [1] was -0.007; in assay [2] it was -0.009; in assay [3] it was -0.022; in assay [4], 0.011; in assay [5], 0.018.

In the case of RB1 (UniProt P06400), the log2 fold change in assay [1] is -0.038; in assay [2] it was 0.064; in assay [3], 0.048; in assay [4], 0.011; in assay [5], 0.

Turning to RPS21 (UniProt P63220), the log2 fold change in assay [1] was -0.008; in assay [2], -0.047; in assay [3] it was 0.028; in assay [4], 0.017; in assay [5] it was 0.02.

As to SDHC (UniProt Q99643), the log2 fold change in assay [1] was -0.052; in assay [2], 0.004; in assay [3], -0.056; in assay [4] it was -0.018; in assay [5], 0.163.

For the target RAC3 (UniProt P60763), the log2 fold change in assay [1] was -0.006; in assay [2], 0.028; in assay [3], 0.029; in assay [4], -0.025; in assay [5], -0.147.

As for RIPK1 (UniProt Q13546), the log2 fold change in assay [1] is -0.058; in assay [2], -0.134; in assay [3], 0.033; in assay [4], -0.048; in assay [5] it was -0.049.

Regarding SEC31A (UniProt O94979), the log2 fold change is -0.067 in assay [1]; 0.034 in assay [2]; 0.09 in assay [3]; -0.03 in assay [4]; -0.006 in assay [5].

Regarding RAB9A (UniProt P51151), the log2 fold change in assay [1] is 0.024; in assay [2] it was 0.088; in assay [3], 0.065; in assay [4] it was -0.04; in assay [5] it was 0.001.

In the case of SAMSN1 isoform 3 (UniProt Q9NSI8), the log2 fold change in assay [1] is -0.028; in assay [2], 0.014; in assay [3], 0.025; in assay [4], -0.01; in assay [5], -0.01.

On to RPRD1B (UniProt Q9NQG5), for which the log2 fold change in assay [1] was -0.006; in assay [2] it was 0.06; in assay [3], 0.043; in assay [4] it was 0.009; in assay [5], 0.014.

Consider SCPEP1 (UniProt Q9HB40), for which the log2 fold change was 0.006 in assay [1]; -0.006 in assay [2]; -0.001 in assay [3]; 0.007 in assay [4]; -0.007 in assay [5].

As for RCOR1 (UniProt Q9UKL0), the log2 fold change in assay [1] was -0.113; in assay [2], 0.021; in assay [3], 0.114; in assay [4] it was 0.006; in assay [5], 0.856 (active).

Turning to SASH1 (UniProt O94885), the log2 fold change in assay [1] was -0.044; in assay [2], 0.092; in assay [3], 0.037; in assay [4], -0.045; in assay [5], -0.161.

In the case of RPP14 (UniProt O95059), the log2 fold change in assay [1] was 0.044; in assay [2], -0.023; in assay [3], -0.028; in assay [4], 0.002; in assay [5], -0.009.

Turning to RBM26 isoform 2 (UniProt Q5T8P6), the log2 fold change in assay [1] was -0.068; in assay [2], 0.016; in assay [3], 0.144; in assay [4], -0.011; in assay [5] it was 0.012.

For RPL38 (UniProt P63173), the log2 fold change in assay [1] is 0.012; in assay [2], -0.03; in assay [3], -0.046; in assay [4] it was 0.053; in assay [5], 0.013.

Take RBM27 (UniProt Q9P2N5): the log2 fold change in assay [1] is -0.015; in assay [2], 0.005; in assay [3] it was 0.049; in assay [4] it was 0.029; in assay [5] it was -0.01.

In the case of RAB33B (UniProt Q9H082), the log2 fold change in assay [1] was 0.003; in assay [2] it was -0.028; in assay [3] it was 0.116; in assay [4] it was -0.016; in assay [5], 0.069.

Turning to SEPTIN5 (UniProt Q99719), the log2 fold change is -0.021 in assay [1]; 0.069 in assay [2]; 0.014 in assay [3]; -0.045 in assay [4]; -0.016 in assay [5].

Regarding SEPTIN5 (UniProt G3XAH0), the log2 fold change was 0.002 in assay [1]; -0.014 in assay [2]; 0.061 in assay [3]; -0.043 in assay [4]; -0.031 in assay [5].

RALGPS2 (UniProt Q86X27): the log2 fold change in assay [1] is -0.069; in assay [2], 0.073; in assay [3] it was -0.093; in assay [4], 0.116; in assay [5], -0.01.

For RAD51 (UniProt Q06609), the log2 fold change was -0.006 in assay [1]; 0.142 in assay [2]; -0.037 in assay [3]; 0 in assay [4]; -0.053 in assay [5].
